# Experimental data published in PubChem BioAssay (NCATS).
# Where “and” joins values, the source holds several entries; their conditions need not be identical. Equal entries are not always repeated. Results filed as inconclusive are left out. Entries that show only a call come without a potency. Unmarked numbers belong to inactive results. Calls of active or inactive are those of the source. Calls come from the whole dose curve; as a rule, active = well fitted curve in the direction sought with a large enough effect; inconclusive = small, poorly fitted or top-dose-only effect, or another doubt; inactive = no such curve, though single readings can be large; an effect the other way counts as inactive or inconclusive.
# Assays:
# W2 = assay: qHTS profiling for inhibitors of Plasmodium falciparum proliferation (AID 504749); note: nearly all actives have a fitted effect of over 60% in size; settings: P. falciparum in erythrocytes, SYBR Green DNA, 72 h; series mostly up to 28.7 µM
# In short: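 Fluorescence of SYBR Green-bound parasite DNA, read at 485/535 nm, served as the growth measure. Infected erythrocytes were cultured with compound 72 h; artemisinin (0.29 uM) and DMSO wells defined the normalization range.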
# HEK293 = assay: Cytotoxic Profiling of Annotated Libraries Using Quantitative High-Throughput Screening (AID 1296008); settings: Five cell lines viability, CellTiter-Glo ATP luminescence, 48-72 h; max response: active compounds read low; note: nearly all actives have a fitted effect of over 60% in size
# In short: (§1)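 Compounds were pin-transferred onto cells and incubated 48 or 72 hr at 37 degree Celsius, 95% humidity. CellTiter-Glo was added, plates sat 10 min at room temperature, then ATP-coupled luminescence was imaged as the viability read-out.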
# HaCat [1] = assay: as above; settings: Five cell lines viability, CellTiter-Glo ATP luminescence, 48-72 h; max response: active compounds read low
# In short: as §1
# MCC-26 = assay: qHTS assay to identify novel small-molecules to repurpose for Merkel cell carcinoma treatment (AID 1296009); settings: MCC and control cell lines, CellTiter-Glo viability, 72 h; series mostly up to 46 µM; note: nearly all actives have a fitted effect of over 60% in size
# In short: (§2)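 Luminescence from CellTiter-Glo, read 10 min after addition at room temperature, reported viability following a 72 hr, 37 degree celsius treatment with NPC or MIPE compounds in titration; values normalized to plate controls.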
# MKL-1 = assay: as above; settings: MCC and control cell lines, CellTiter-Glo viability, 72 h; series mostly up to 46 µM
# In short: as §2
# MKL-2 = assay: as above; settings: MCC and control cell lines, CellTiter-Glo viability, 72 h; series mostly up to 46 µM
# In short: as §2
# UISO = assay: as above; settings: MCC and control cell lines, CellTiter-Glo viability, 72 h; series mostly up to 46 µM
# In short: as §2
# WaGa = assay: as above; settings: MCC and control cell lines, CellTiter-Glo viability, 72 h; series mostly up to 46 µM
# In short: as §2
# C33A = assay: Primary qHTS to identify gynecologic anti-cancer compounds using libraries of approved drugs and bioactive compounds (AID 1345084); settings: Gynecologic cancer cell panel viability, ATPlite luminescence, 48 h; series mostly up to 57.5 µM; note: nearly all actives have a fitted effect of over 55% in size
# In short: (§3)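 48 h compound exposure at 37 C, 5% CO2; five-point qHTS. ATPlite luminescence readout of cell ATP.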
# CASKI = assay: as above; settings: Gynecologic cancer cell panel viability, ATPlite luminescence, 48 h; series mostly up to 57.5 µM
# In short: as §3
# HeLa = assay: as above; settings: Gynecologic cancer cell panel viability, ATPlite luminescence, 48 h; series mostly up to 57.5 µM
# In short: as §3
# KB-3-1 = assay: Cytotoxic Profiling of Annotated Libraries Using Quantitative High-Throughput Screening (AID 1296008); settings: Five cell lines viability, CellTiter-Glo ATP luminescence, 48-72 h; max response: active compounds read low; note: nearly all actives have a fitted effect of over 60% in size
# In short: as §1
# NIH3T3 [2] = assay: as above; settings: Five cell lines viability, CellTiter-Glo ATP luminescence, 48-72 h; max response: active compounds read low
# In short: as §1
# HEK293T = assay: qHTS assay to identify novel small-molecules to repurpose for Merkel cell carcinoma treatment (AID 1296009); settings: MCC and control cell lines, CellTiter-Glo viability, 72 h; at 44.8 µM (top of the series) unless noted; note: nearly all actives have a fitted effect of over 60% in size
# In short: as §2
# MCC-13 = assay: as above; settings: MCC and control cell lines, CellTiter-Glo viability, 72 h; series mostly up to 46 µM
# In short: as §2
# CAOV3 = assay: Primary qHTS to identify gynecologic anti-cancer compounds using libraries of approved drugs and bioactive compounds (AID 1345084); settings: Gynecologic cancer cell panel viability, ATPlite luminescence, 48 h; series mostly up to 57.5 µM; note: nearly all actives have a fitted effect of over 55% in size
# In short: as §3
# Es-2 = assay: as above; settings: Gynecologic cancer cell panel viability, ATPlite luminescence, 48 h; series mostly up to 57.5 µM
# In short: as §3
# HACAT [3] = assay: qHTS assay to identify novel small-molecules to repurpose for Merkel cell carcinoma treatment (AID 1296009); settings: MCC and control cell lines, CellTiter-Glo viability, 72 h; at 44.8 µM (top of the series) unless noted; note: nearly all actives have a fitted effect of over 60% in size
# In short: as §2
# NIH3T3 [4] = assay: as above; settings: MCC and control cell lines, CellTiter-Glo viability, 72 h; at 44.8 µM (top of the series)
# In short: as §2
# Potency is the fitted concentration of half-maximal effect.
structure (smiles),measurement,setting,value
CCCCCCCCCCCCCC[N+](C)(C)Cc1ccccc1,Potency,W2,4.26 µM (active)
same,Potency,HEK293,2.99 µM (active)
same,Potency,HaCat [1],11.9 µM (active)
same,Potency,MCC-26,21.1 µM (active)
same,Potency,MKL-1,6.68 µM (active)
same,Potency,MKL-2,1.06 µM (active)
same,Potency,UISO,6.68 µM (active)
same,Potency,WaGa,7.5 µM (active)
same,Potency,C33A,25.1 µM (active)
same,Potency,CASKI,14.1 µM (active)
same,Potency,HeLa,25.1 µM (active)
Cc1cc2c(OCC(CNC(C)(C)C)OC(=O)c3ccccc3)cccc2[nH]1 (stereo not drawn),Potency,W2,2.13 µM (active)
same,outcome,HEK293,inactive
same,max response,HaCat [1],1.54%
same,max response,KB-3-1,-8.32%
same,max response,NIH3T3 [2],2.07%
same,outcome,HEK293T,inactive
same,Potency,MCC-13,inactive
same,Potency,MKL-1,inactive
same,Potency,MKL-2,inactive
same,Potency,UISO,inactive
same,Potency,C33A,inactive
same,Potency,CAOV3,inactive
same,Potency,CASKI,inactive
same,Potency,Es-2,inactive
same,Potency,HeLa,inactive
NS(=O)(=O)c1cc(C(=O)O)cc(N2CCCC2)c1Oc1ccccc1,max response,HEK293,2.69%
same,max response,HaCat [1],-7.61%
same,max response,KB-3-1,3.66%
same,max response,NIH3T3 [2],-1.53%
same,Potency,MCC-13,inactive
same,Potency,MKL-1,inactive
same,Potency,MKL-2,inactive
same,Potency,UISO,inactive
same,Potency,WaGa,inactive
same,Potency,C33A,inactive
same,Potency,CAOV3,inactive
same,Potency,CASKI,inactive
same,Potency,Es-2,inactive
same,Potency,HeLa,inactive
CNCCCCOc1ccccc1Cc1ccccc1,Potency,W2,1.35 µM (active)
same,Potency,HEK293,15 µM (active)
same,max response,HaCat [1],-10%
same,Potency,MCC-13,inactive
same,Potency,MCC-26,inactive
same,Potency,MKL-2,18.8 µM (active)
same,Potency,WaGa,18.8 µM (active)
same,Potency,C33A,25.1 µM (active)
same,Potency,HeLa,inactive
Oc1c(Cl)cc(Cl)c(Cl)c1Cc1c(O)c(Cl)cc(Cl)c1Cl,Potency,HEK293,8.41 µM (active)
same,Potency,UISO,11.9 µM (active)
same,Potency,WaGa,23.7 µM (active)
same,Potency,CAOV3,inactive
same,Potency,CASKI,inactive
NC(N)=NCc1cccc(I)c1,Potency,W2,inactive
same,max response,KB-3-1,1.64% and -6.45%
CN(Cc1ccc(C(C)(C)C)cc1)Cc1cccc2ccccc12,Potency,W2,9.53 µM (active)
same,max response,KB-3-1,-4.26% and -7.03%
same,max response,NIH3T3 [2],-14%
same,Potency,MCC-13,inactive
same,Potency,MCC-26,inactive
same,Potency,MKL-1,inactive
same,Potency,MKL-2,inactive
same,Potency,UISO,inactive
same,Potency,WaGa,inactive
same,Potency,C33A,inactive
same,Potency,CAOV3,inactive
same,Potency,CASKI,inactive
same,Potency,Es-2,inactive
same,Potency,HeLa,inactive
CN(C)CCOC(c1ccc(Cl)cc1)c1ccccn1 (stereo not drawn),Potency,W2,1.07 µM (active)
same,max response,HEK293,-23.8%
same,max response,KB-3-1,10.7%
same,Potency,MCC-13,inactive
same,Potency,MCC-26,inactive
same,Potency,MKL-1,inactive
same,Potency,MKL-2,inactive
same,Potency,UISO,inactive
same,Potency,WaGa,inactive
CC(=O)NO,Potency,W2,inactive
same,max response,HEK293,1.75%
same,max response,HaCat [1],-61%
same,max response,NIH3T3 [2],2.47%
same,Potency,MCC-13,inactive
same,Potency,MKL-1,inactive
same,Potency,MKL-2,inactive
same,Potency,UISO,inactive
same,Potency,WaGa,inactive
same,Potency,C33A,inactive
same,Potency,CAOV3,inactive
same,Potency,CASKI,inactive
same,Potency,Es-2,inactive
same,Potency,HeLa,inactive
CCN(CC)CCNC(=O)COc1ccc(OC)cc1,max response,HEK293,4.77%
same,max response,KB-3-1,7.84%
same,max response,NIH3T3 [2],-6.7%
same,Potency,MCC-13,inactive
same,Potency,MCC-26,inactive
same,Potency,MKL-1,inactive
same,Potency,MKL-2,inactive
same,Potency,UISO,inactive
same,Potency,WaGa,inactive
same,Potency,C33A,inactive
same,Potency,CAOV3,inactive
same,Potency,CASKI,inactive
same,Potency,Es-2,inactive
same,Potency,HeLa,inactive
CCC1Nc2cc(Cl)c(S(N)(=O)=O)cc2S(=O)(=O)N1 (stereo not drawn),Potency,W2,inactive
same,outcome,HEK293,inactive
same,max response,HaCat [1],3.1%
same,max response,KB-3-1,-3.7%
same,max response,NIH3T3 [2],3.7%
same,outcome,HEK293T,inactive
same,Potency,MCC-13,inactive
same,Potency,MKL-1,inactive
same,Potency,MKL-2,inactive
same,Potency,UISO,inactive
same,Potency,WaGa,inactive
same,Potency,C33A,inactive
same,Potency,CAOV3,inactive
same,Potency,CASKI,inactive
same,Potency,Es-2,inactive
same,Potency,HeLa,inactive
O=C(O)C1(C(=O)O)CCC1.[NH2-].[NH2-].[Pt+2],max response,HEK293,1.14%
same,max response,HaCat [1],1.48%
same,max response,KB-3-1,13%
same,max response,NIH3T3 [2],-2.25%
same,Potency,MCC-13,inactive
same,Potency,MKL-1,inactive
same,Potency,MKL-2,inactive
same,Potency,UISO,inactive
same,Potency,WaGa,inactive
same,Potency,C33A,inactive
same,Potency,CAOV3,inactive
same,Potency,CASKI,inactive
same,Potency,Es-2,inactive
same,Potency,HeLa,inactive
CC(C)[C@@H]1CC[C@@H](C)CC1=O,max response,HEK293,-11.3%
same,outcome,HaCat [1],inactive
same,max response,NIH3T3 [2],4.81%
same,outcome,HACAT [3],inactive
same,Potency,MCC-13,inactive
same,Potency,MCC-26,inactive
same,Potency,MKL-1,inactive
same,Potency,MKL-2,inactive
same,Potency,UISO,inactive
same,Potency,WaGa,inactive
same,Potency,C33A,inactive
same,Potency,CAOV3,inactive
same,Potency,CASKI,inactive
same,Potency,Es-2,inactive
same,Potency,HeLa,inactive
Nc1ccc(S(=O)(=O)Nc2cnc3ccccc3n2)cc1,Potency,W2,inactive
same,max response,HEK293,1.95%
same,max response,HaCat [1],-4.06%
same,max response,KB-3-1,-10.8%
same,outcome,NIH3T3 [2],inactive
same,Potency,MCC-13,inactive
same,Potency,MCC-26,inactive
same,Potency,MKL-1,inactive
same,Potency,MKL-2,inactive
same,outcome,NIH3T3 [4],inactive
same,Potency,UISO,inactive
same,Potency,WaGa,inactive
same,Potency,C33A,inactive
same,Potency,CAOV3,inactive
same,Potency,CASKI,inactive
same,Potency,Es-2,inactive
same,Potency,HeLa,inactive
NC(=O)C1(N2CCCCC2)CCN(CCCC(=O)c2ccc(F)cc2)CC1,max response,HEK293,-19.7%
same,outcome,HaCat [1],inactive
same,max response,NIH3T3 [2],-2.39%
same,outcome,HACAT [3],inactive
same,Potency,MCC-13,inactive
same,Potency,MCC-26,inactive
same,Potency,MKL-1,inactive
same,Potency,MKL-2,inactive
same,Potency,UISO,inactive
same,Potency,WaGa,inactive
same,Potency,C33A,inactive
same,Potency,CASKI,inactive
same,Potency,Es-2,inactive
same,Potency,HeLa,inactive
N#C/C(=C1\SCC(c2ccccc2Cl)S1)n1ccnc1 (stereo not drawn),max response,HEK293,-7.28%
same,outcome,HaCat [1],inactive
same,max response,KB-3-1,0.837%
same,max response,NIH3T3 [2],-9.88%
same,outcome,HACAT [3],inactive
same,Potency,MCC-13,inactive
same,Potency,MKL-1,inactive
same,Potency,MKL-2,inactive
same,Potency,UISO,inactive
same,Potency,WaGa,inactive
same,Potency,C33A,inactive
same,Potency,CAOV3,inactive
same,Potency,CASKI,inactive
same,Potency,Es-2,inactive
CCCCCCCCNC(C)C(O)c1ccc(SC(C)C)cc1 (stereo not drawn),Potency,W2,0.169 µM (active)
same,Potency,HEK293,13.3 µM (active)
same,max response,KB-3-1,7.32%
same,Potency,MKL-2,18.8 µM (active)
same,Potency,HeLa,inactive
CCCCCCCCCCCCOCCOCCOCCOCCOCCOCCOCCOCCOCCO,Potency,HEK293,7.5 µM (active)
same,max response,HaCat [1],0.283%
same,max response,NIH3T3 [2],-5.79%
same,Potency,MCC-13,inactive
same,Potency,MCC-26,inactive
same,Potency,WaGa,21.1 µM (active)
